Experimental data reported in PubChem BioAssay (Tox21).
Where “and” joins values, the source holds several entries; their conditions need not be identical. Identical values can stand only once. Records with an inconclusive call do not appear. Where a call stands in place of a potency, no number is given. Calls of active or inactive are those of the source. Calls follow the shape of the dose curve; as a rule, active = well fitted cell-killing curve with a large enough effect in the repeat runs; inconclusive = weak or mixed curves, or effect the other way; inactive = no such curve, though single readings can be large or run the other way.

test: qHTS assay to identify small molecule antagonists of the sonic hedgehog signaling (Shh) pathway - cell viability counter screen (AID 1259367); conditions: NIH/3T3 Gli1-Luc viability, CellTiter-Fluor, 24 h; series mostly up to 92.4 µM; also: nearly all actives have a fitted effect of over 55% in size
From the text: National Center for Advancing Translational Sciences [NCATS]
NIH Chemical Genomics Center [NCGC]
U.S. Environmental Protection Agency [EPA]
National Institutes of Environmental Health Sciences [NIEHS]
National Toxicology Program [NTP]
U.S. Food and Drug Administration [FDA]
The sonic hedgehog (Shh) pathway is essential for normal embryonic development. Dysregulation of the Shh pathway can cause severe developmental defects in organs. Therefore chemicals that interfere with the pathway are potential developmental toxicants. A cell line designated 3T3Gli1-Luc (DMB/OARSA/CFSAN/FDA, Laurel, MD), a NIH/3T3 derived clone containing stably integrated Gli1-Luc reporter is used to detect chemical interference of the Shh pathway, by changes in the expression of the firefly Luc gene under the control of the Gli1 transcriptional response element. This cell line was used to screen Tox21 libraries for identifying and prioritizing the potential developmental toxicants that interfere Shh pathway. Conditioned medium-stimulated mode was used to screen for chemicals inhibiting Shh signaling. The cytotoxicity of the compounds was tested in parallel by measuring the cell viability using CellTiter-Fluor assay system (Promega, Madison, WI) in the same wells.
Tox21 Assay Protocol Summary:
3T3 Gli1-Luc cells were dispensed at 2,000 per well in 5uL of culture medium into white solid bottom 1536-well plates (Greiner Bio-One, Monroe, NC) using a Multidrop Combi (Thermo Scientific, Waltham, MA) dispenser. The assay plates were incubated at 37 C and 5% CO2 for 4hr, and then 23nL of compounds dissolved in DMSO and positive control were transferred using a Pintool station (Wako, San Diego, CA). The compound transfer was followed by the addition of 1ul conditioned medium or assay buffer using two separate tips of Flying Reagent Dispenser (FRD, Aurora Discovery, San Diego, CA). The assay plates were incubated at 37C and 5% CO2 for 24hr. For viability read, after 23hr of compound treatment, 1uL of CellTiter-Fluor reagent (Promega Corporation, Madison, WI) was added to each well of the assay plates using Flying Reagent Dispenser (FRD, Aurora Discovery, San Diego, CA) and incubated the assay plates at 37C for 1hr. The fluorescence signal was quantified using a ViewLux plate reader (Perkin Elmer, Shelton, CT).
Potency is read from the fitted curve at half-maximal effect.

With `O=C(O)C1C2CCC(O2)C1C(=O)O` (stereo not given) as the compound, how does the Potency read?
The Potency was 31 µM (active).

Which Potency does the source give for `CN(CCCC(O)c1cccnc1)N=O` (stereo not given) here?
Its Potency is “inactive”.

With `CCCCCCCCCC[N+](C)(C)CCCCCCCCCC` as the compound, how does the Potency read?
Its Potency is 13.7 µM (active).

With `Oc1c(Cl)c(Cl)cc(Cl)c1Cl` as the compound, how does the Potency read?
The Potency was “inactive”.

With `Nc1ccc(Sc2ccc(N)cc2)cc1` as the compound, how does the Potency read?
Its Potency is “inactive”.

For `COc1cccc2c1C(=O)c1c(O)c3c(c(O)c1C2=O)C[C@@](O)(C(=O)CO)CC3OC1CC(N2CCOC(OC)C2)C(O)C(C)O1` (stereo not given in full), which Potency is on record?
The Potency was 0.168 µM (active).

For `COc1ccc(OC)c(C=O)c1`, which Potency is on record?
The Potency was “inactive”.

With `CCCCCCCCCCCCCN1CC(C)OC(C)C1` (stereo not given) as the compound, how does the Potency read?
Its Potency is “inactive”.

With `CC(C)[C@H](C(=O)OC(C#N)c1cccc(Oc2ccccc2)c1)c1ccc(OC(F)F)cc1` (stereo not given in full) as the compound, how does the Potency read?
Its Potency is “inactive”.

Which Potency does the source give for `CCCCOCN(C(=O)CCl)c1c(CC)cccc1CC` here?
Its Potency is 61.1 µM (active).

With `C[C@]12Cc3nonc3C[C@@H]1CC[C@@H]1[C@@H]2CC[C@@]2(C)[C@H]1CC[C@]2(C)O` as the compound, how does the Potency read?
The Potency was “inactive”.

Which Potency does the source give for `COC12CC[C@@]3(C[C@@H]1C(C)(O)C(C)(C)C)[C@H]1Cc4ccc(O)c5c4[C@@]3(CCN1CC1CC1)[C@H]2O5` (stereo not given in full) here?
The Potency was 17.1 µM (active).

With `N#CCCSCCC#N` as the compound, how does the Potency read?
The Potency was “inactive”.

For `[Hg+2].[I-].[I-]`, which Potency is on record?
The Potency was 4.33 µM (active).

With `CCN(CC)C(=S)[S-].CCN(CC)C(=S)[S-].[Zn+2]` as the compound, how does the Potency read?
Its Potency is 1.08 µM (active).

Which Potency does the source give for `COc1cc(N)c(Cl)cc1C(=O)NC1CN2CCC1CC2` (stereo not given) here?
Its Potency is “inactive”.

With `ClC1=C(Cl)[C@]2(Cl)[C@H]3[C@H]([C@H]4C=C[C@H]3C4)[C@@]1(Cl)C2(Cl)Cl` as the compound, how does the Potency read?
Its Potency is “inactive”.

With `ClC(Cl)=C(c1ccc(Cl)cc1)c1ccc(Cl)cc1` as the compound, how does the Potency read?
Its Potency is “inactive”.

For `ClC1=C(Cl)[C@]2(Cl)[C@@H]3[C@@H](Cl)[C@H](Cl)C[C@@H]3[C@@]1(Cl)C2(Cl)Cl`, which Potency is on record?
The Potency was “inactive”.

For `CC(=[OH+])/C=C(/C)[O-].CC(=[OH+])/C=C(\C)[O-].CC(=[OH+])/C=C(\C)[O-].[Fe]`, which Potency is on record?
Its Potency is “inactive”.

Which Potency does the source give for `COc1ccc([N+](=O)[O-])cc1O` here?
The Potency was “inactive”.

Which Potency does the source give for `CC(C)C1CCC(Cc2ccc(Cl)cc2)C1(O)Cn1cncn1` (stereo not given) here?
Its Potency is 53.9 µM (active).

Which Potency does the source give for `C[C@@H]1CC[C@@]2(OC1)O[C@H]1[C@@H](O)[C@H]3[C@@H]4CC[C@H]5C[C@@H](O[C@@H]6O[C@H](CO)[C@H](O[C@@H]7O[C@H](CO)[C@@H](O)[C@H](O[C@@H]8OC[C@@H](O)[C@H](O)[C@H]8O)[C@H]7O[C@@H]7O[C@H](CO)[C@@H](O)[C@H](O[C@@H]8O[C@H](CO)[C@@H](O)[C@H](O)[C@H]8O)[C@H]7O)[C@H](O)[C@H]6O)[C@H](O)C[C@]5(C)[C@H]4CC[C@]3(C)[C@H]1[C@@H]2C` here?
Its Potency is 32.5 µM (active).

For `O=C(NC(=O)c1c(F)cccc1F)Nc1cc(Cl)c(OC(F)(F)C(F)F)c(Cl)c1`, which Potency is on record?
Its Potency is “inactive”.

With `Oc1ccc(I)cc1` as the compound, how does the Potency read?
The Potency was “inactive”.

With `C=COCCCl` as the compound, how does the Potency read?
Its Potency is “inactive”.

For `CC(=O)[O-].[Tl+]`, which Potency is on record?
Its Potency is “inactive”.

With `O=C(Nc1ccc2[nH]ccc2c1)c1cc2cc(F)ccc2n1Cc1cccc(F)c1` as the compound, how does the Potency read?
Its Potency is 68.6 µM (active).

With `CN(C)C1CSSSC1` as the compound, how does the Potency read?
Its Potency is “inactive”.

For `Clc1ccc(-c2ccc(Cl)c(Cl)c2Cl)c(Cl)c1Cl`, which Potency is on record?
The Potency was “inactive”.

With `CC(C)N1C(=O)N(c2ccccc2)CSC1=NC(C)(C)C` as the compound, how does the Potency read?
The Potency was “inactive”.

Which Potency does the source give for `CCOP(=S)(OCC)SCS(=O)(=O)CC` here?
The Potency was “inactive”.

Which Potency does the source give for `CCOc1cc(C(C)(C)C)ccc1C1COC(c2c(F)cccc2F)=N1` (stereo not given) here?
Its Potency is “inactive”.

With `CCCCCCCCCCCCCCCC[n+]1ccccc1` as the compound, how does the Potency read?
The Potency was 50.8 µM (active) and 61.1 µM (active) and 60.3 µM (active).

For `N#CSCSC#N`, which Potency is on record?
The Potency was 12.5 µM (active) and 13.5 µM (active).

With `C[C@H]1O[C@@H](O[C@H]2[C@@H](O)C[C@H](O[C@H]3[C@@H](O)C[C@H](O[C@H]4CC[C@@]5(C)[C@H](CC[C@@H]6[C@@H]5CC[C@]5(C)[C@@H](C7=CC(=O)OC7)CC[C@]65O)C4)O[C@@H]3C)O[C@@H]2C)C[C@H](O)[C@@H]1O` as the compound, how does the Potency read?
Its Potency is “inactive”.

For `O=C(Cl)c1ccc(Cl)cc1`, which Potency is on record?
The Potency was “inactive”.

For `Cc1ccc(CCl)cc1`, which Potency is on record?
Its Potency is “inactive”.

For `Cn1cc(C2=C(c3cn(C4CCN(Cc5ccccn5)CC4)c4ccccc34)C(=O)NC2=O)c2ccccc21`, which Potency is on record?
Its Potency is “inactive”.

With `CN(C)C(=S)S` as the compound, how does the Potency read?
The Potency was 7 µM (active) and 4.82 µM (active) and 54.5 µM (active).
